Screening data: PubChem, The Scripps Research Institute Molecular Screening Center
Shown are actives, neighbours in structure and some others; about 2.4% of the full set was active somewhere.
ASK1 inh: inhibitors of human ASK1 kinase; Q99683; AlphaScreen MKK6 phosphorylation by ASK1, luminescence; inhibition, % at 7.44 µM; 22,000 compounds, 0.99% hits; in the data active = inhibition above about 35%;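 note: 0% = median of compound wells and 100% = no enzyme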
Target sequence (Q99683 whole entry, looked up): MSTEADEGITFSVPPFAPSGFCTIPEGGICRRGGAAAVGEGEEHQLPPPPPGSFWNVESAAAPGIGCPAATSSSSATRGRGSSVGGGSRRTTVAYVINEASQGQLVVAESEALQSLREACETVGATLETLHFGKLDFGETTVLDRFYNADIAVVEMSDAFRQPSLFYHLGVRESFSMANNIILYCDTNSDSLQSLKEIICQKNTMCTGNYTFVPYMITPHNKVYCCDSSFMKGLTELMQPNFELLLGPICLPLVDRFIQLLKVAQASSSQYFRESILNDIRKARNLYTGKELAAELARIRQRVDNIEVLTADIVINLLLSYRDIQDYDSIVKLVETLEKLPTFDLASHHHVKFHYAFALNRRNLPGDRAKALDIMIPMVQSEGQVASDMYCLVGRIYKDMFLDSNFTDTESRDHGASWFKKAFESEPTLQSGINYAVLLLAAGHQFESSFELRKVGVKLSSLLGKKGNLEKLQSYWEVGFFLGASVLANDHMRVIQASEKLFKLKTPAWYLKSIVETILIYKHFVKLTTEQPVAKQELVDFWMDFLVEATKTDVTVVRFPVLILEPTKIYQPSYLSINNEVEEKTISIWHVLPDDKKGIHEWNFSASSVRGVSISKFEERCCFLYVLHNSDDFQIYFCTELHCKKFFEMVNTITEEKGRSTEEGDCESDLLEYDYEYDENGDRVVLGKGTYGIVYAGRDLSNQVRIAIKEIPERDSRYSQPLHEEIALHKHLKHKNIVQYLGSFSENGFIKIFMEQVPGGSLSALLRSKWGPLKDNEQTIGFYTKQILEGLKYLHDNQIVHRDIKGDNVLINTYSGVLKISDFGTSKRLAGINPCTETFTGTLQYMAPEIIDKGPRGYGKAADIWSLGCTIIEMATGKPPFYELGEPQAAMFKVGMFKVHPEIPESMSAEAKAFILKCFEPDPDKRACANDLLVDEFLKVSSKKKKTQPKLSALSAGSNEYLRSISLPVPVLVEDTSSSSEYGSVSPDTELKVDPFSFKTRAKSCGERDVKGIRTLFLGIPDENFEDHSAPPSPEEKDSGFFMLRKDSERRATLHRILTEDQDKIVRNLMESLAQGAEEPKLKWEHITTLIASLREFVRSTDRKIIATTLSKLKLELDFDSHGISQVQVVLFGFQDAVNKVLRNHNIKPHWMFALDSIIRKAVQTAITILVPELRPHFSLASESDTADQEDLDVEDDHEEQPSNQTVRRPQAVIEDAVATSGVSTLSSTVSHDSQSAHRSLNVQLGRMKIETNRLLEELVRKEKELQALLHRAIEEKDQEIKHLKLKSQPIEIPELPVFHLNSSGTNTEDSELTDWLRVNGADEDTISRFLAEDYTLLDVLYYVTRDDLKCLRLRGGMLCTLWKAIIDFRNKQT
ULK1 inh: blocks human autophagy kinase ULK1. AID 1259251. AlphaScreen Atg13 phosphorylation by ULK1, luminescence. O75385. 30,000 compounds, 1.9% hits. inhibition, % at 5.96 µM; in the data active = inhibition above about 43%;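 note: 0% = median of compound wells and 100% = no enzyme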
* = called active by the depositor; · = not tested or not shown; ! = repeats disagree.

SMILES	ASK1 inh	ULK1 inh
NC(=O)c1ccccc1Nc1cc(NC(=O)Cc2ccc(CN3CCOCC3)cc2)ncc1C(F)(F)F	28	63*
Cc1cnc(NCCCN2CCCC2=O)nc1Nc1ccc(Oc2ccccc2)cc1	11	49*
COc1cc(Nc2cc(Nc3cccc(N(C)C)c3)ncn2)cc(OC)c1OC	22	11
Cc1cnc(Nc2ccc(-n3ccnc3)cc2)nc1NC1CC1	9	52*
O=C(NCCOc1ccccc1)c1cc(NC2CCC(O)CC2)nc2ccccc12 (configuration not stated)	-2	19
O=C1c2c(O)cccc2Cc2cccc(O)c21	·	60*!
CC(C)n1cnc2c(NCCOc3ccccc3)nc(Nc3cccnc3)nc21	7	2
Cn1cc(-c2ccc3cnc(Nc4ccc(-n5cnc(C(C)(C)C)n5)cc4)nc3c2)cn1	-3	10
Cc1ccccc1OCc1nc2ccc(-c3cn[nH]c3)cc2c(=O)[nH]1	14	-14
Cc1ccc(-c2ncn(-c3ccc(Nc4ncc5cccc(-c6nccs6)c5n4)cc3)n2)cn1	20	3
CC(C)n1cnc2c(Nc3ccc4c(c3)OCO4)nc(NCc3ccc4c(c3)OCO4)nc21	40*	-11
O=C(c1cc(O)c(O)c(O)c1)c1ccc(O)c(O)c1O	·	83*
O=C(NCc1cccnc1)c1ccc2nc(Br)sc2c1	11	45*
FC(F)(F)c1cccc(CNc2ccnc(Nc3ccccc3)n2)c1	-1	-20
Cc1ccc(C)c(NC(=O)CSc2ncc(CO)n2CC(=O)NCc2ccc(Cl)cc2)c1	·	-3
FC(F)(F)c1ccc(Cn2cnc3c(NC4CCN(Cc5ccccc5)CC4)nc(Nc4ccc(-n5ccnc5)cc4)nc32)cc1	31	-5
CN1CCC(Oc2cc(-c3cn[nH]c3)ccc2NC(=O)[C@@](C)(O)c2ccc(Br)cc2)CC1	-7	-11
Cn1nccc1Nc1nc(NCCCN2CCCC2=O)c2[nH]cnc2n1	-6	-4
CN(C)c1ccc(C(=C2C=CC(=[N+](C)C)C=C2)c2ccc(N(C)C)cc2)cc1	·	80*
NC(=O)c1cccnc1	·	-13
Oc1ccc(Cl)c2cccnc12	·	11
COc1cc(NC(C)CCCN)c2ncccc2c1 (configuration not stated)	·	64*
Cc1cccc(NC(=O)c2cccc(-n3ncc4cc(Nc5cccc(C)c5)ccc43)c2)c1	7	-7
c1cc(-n2cnc3c(Nc4ccc(N5CCOCC5)cc4)nc(Nc4ccc(N5CCOCC5)cc4)nc32)cs1	20	20
CNC(=O)c1cc(F)c(F)cc1Nc1cc(Nc2ccc3c(c2)CC(=O)N3)ncc1C(F)(F)F	9	30
SMILES	ASK1 inh	ULK1 inh
O=S(=O)(O)c1ccccc1O	·	-3
c1cc(-c2ccc3cnc(Nc4ccc(-n5cnc(N6CCOCC6)n5)cc4)nc3c2)ccn1	5	12
CC(=O)Nc1ccc(-c2cnc3cccc(NC(C)=O)c3c2)cc1	-2	6
CN1CCN(C(=O)c2ccc(-c3nc(C(=O)NCc4nc5ccccc5[nH]4)cs3)cc2)CC1	-4	-11
CCN(CC)c1nc(NCc2nc3ccccc3[nH]2)nc(N2CCc3ccccc3C2)n1	8	0
CNC(=O)c1cc(N2CCOCC2)ccc1Nc1cc(Nc2ccc3c(c2)CC(=O)N3)ncc1C(F)(F)F	0	82*
O=C(Cc1ccc(F)cc1)Nc1cc(Nc2ccccc2CO)c(C(F)(F)F)cn1	13	18
CC(C)n1cnc2c(NCCCN3CCCC3=O)nc(-c3ccc(C(N)=O)cc3)nc21	3	2
CC(C)N(CCNC(=O)Cc1cn(-c2ccc(N3CCc4ccccc4C3)nn2)c2ccccc12)C(C)C	6	4
NC(=O)c1nccnc1Nc1ccnc(Nc2ccc(N3CCOCC3)cc2)c1	9	17
CNC(=O)c1ccccc1Nc1cc(NC(=O)Cc2ccccc2F)ncc1C(F)(F)F	12	53*
Cc1noc(C)c1-c1nc(Nc2ccccc2)c2ncn(C3CCCCC3)c2n1	-6	8
O=C(NCCN1CCOCC1)c1cccc(N2CCc3ccccc3C2)n1	7	-29
O=C(NC1CC1)c1cccc(NS(=O)(=O)c2ccc(-c3ncnc4[nH]ccc34)cc2)c1	8	44*
c1ccc(Nc2nc(Nc3ccc4ncccc4c3)nc3nc[nH]c23)cc1	-29	24
Cc1ncn(-c2ccc(Nc3ncc4cccc(-c5cccc6c5ccn6C)c4n3)cc2)n1	-5	-5
CC(C)n1cnc2c(Nc3ccccc3)nc(NCc3cccnc3)nc21	3	54*
OC[C@H]1OC([S-])[C@H](O)[C@@H](O)[C@@H]1O.[Au+] (some centres not stated)	·	66*
c1nc2nc(Nc3ccc(N4CCOCC4)cc3)nc(NCCN3CCOCC3)c2[nH]1	0	17
COc1cc(Nc2nc(Nc3cccc(N(C)C)c3)ncc2C)cc(OC)c1OC	21	63*
O=C(Nc1cccc(-c2cnc(NC3CCC(O)CC3)c3nccn23)c1)Nc1cccc(C(F)(F)F)c1 (configuration not stated)	-6	-32
Cc1ncc(COP(=O)(O)O)c(C=O)c1O	·	-13
O=C(Cc1ccc2c(c1)OCO2)Nc1cc(Nc2ccccc2-c2nn[nH]n2)c(C(F)(F)F)cn1	18	-5
CC(=O)Nc1ccc(Nc2cc(NC3CCN(Cc4ccccc4)CC3)ncn2)cc1	5	9
Cc1cccc(CNC(=O)Nc2ccc(-c3cn[nH]c3)cc2)c1	2	8
SMILES	ASK1 inh	ULK1 inh
CCCNc1nc(Nc2ccc3ncccc3c2)nc2nc[nH]c12	-27	49*
CC(C)n1c(Nc2ccc(N3CCOCC3)cc2)nc2c(Nc3ccccc3)ncnc21	21	-11
N#Cc1cc(-c2ccnc(Nc3ccc(-c4ccccn4)cc3)n2)cc(N2CCOCC2)c1	21	4
c1ccc(Nc2nc(Nc3ccc(-n4ccnc4)cc3)nc3nc[nH]c23)cc1	-9	24
COc1ccc(CCNc2nc(NC3CCN(Cc4ccccc4)CC3)nc3c2ncn3C(C)C)cc1	13	-11
Cc1ncn(-c2ccc(Nc3ncc4cccc(-c5ccncc5)c4n3)cc2)n1	6	-33
Oc1c(Cl)cc(Cl)cc1Sc1cc(Cl)cc(Cl)c1O	·	84*
Nc1nccc(-c2cnc3nc(C4COc5ccc(C(=O)NCCc6cnc[nH]6)cc5C4)[nH]c3c2)n1 (configuration not stated)	2	8
FC(F)(F)c1ccc(Cn2cnc3c(NCc4cccc(C(F)(F)F)c4)nc(N4CCN(Cc5ccc6c(c5)OCO6)CC4)nc32)cc1	29	15
CCCNc1nc(Nc2ccc(N3CCOCC3)cc2)nc2cc(OC)c(OC)cc12	30	9
C[C@]12C=CC(=O)C=C1CCC1C2[C@@H](O)C[C@@]2(C)C1CC[C@]2(O)C(=O)COP(=O)(O)O (some centres not stated)	·	-2
Oc1ccc(CCNc2nc(Nc3ccccc3)nc3nc[nH]c23)cc1	-26	36
CC(C)n1cnc2c(Nc3ccccc3)nc(Nc3ccccn3)nc21	-4	49*
CNC(=O)c1ccccc1Nc1cc(Nc2ccc(N3CCS(=O)CC3)cc2OC)ncc1C#N	22	90*
CN(C)c1cccc(Nc2cc(Nc3ccc(N4CCOCC4)cc3)ncn2)c1	0	-5
COc1cc(Nc2nc(Nc3ccccc3)c3[nH]cnc3n2)cc(OC)c1OC	-10	65*
O=S(=O)(O)c1cc(I)c(O)c2ncccc12	·	45*
Cc1cc(Cl)ccc1OCC(=O)NNC(=O)CCc1ccccc1	·	-1
CC(C)N(CCNC(=O)C1CCN(c2ccc(N3CCCC3CO)nn2)CC1)C(C)C (configuration not stated)	2	56*
N#Cc1cc(-c2ccnc(Nc3ccc(-c4nn[nH]n4)cc3)n2)ccc1N1CCC(O)CC1	-31	75*
CCN1CCc2nc(NC(=O)c3cccc(F)c3)sc2C1	·	-3
